Results from PubChem BioAssay.
Calls of active or inactive are those of the source.

Legend:
[1] = binders of probe aFSTL3 on microarray, primary screen, stem cell growth factor project, biochemical, small-molecule microarray, fluorescence 635/667 (AID 1064); settings: higher = more signal;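 also: measures binding of the biotinylated anti-FSTL3 antibody to printed compounds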
[2] = binders from COS7 lysate, DM2A8 probe, primary screen, torsin A project, cell lysate, small-molecule microarray, fluorescence 635/667 (AID 1065); settings: higher = more signal, COS7 lysate expressing mutant human TOR1A
[3] = binders of probe aFGF2 on microarray, primary screen, stem cell growth factor project, biochemical, small-molecule microarray, fluorescence 635/667 (AID 1067); settings: higher = more signal;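 also: measures binding of biotinylated aFGF2 protein to printed compounds on slides; z-score merges feature fluorescence and signal-to-noise across triplicate slides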
[4] = binders of probe aFGF10 on microarray, primary screen, stem cell growth factor project, biochemical, small-molecule microarray, fluorescence 635/667 (AID 1071); settings: higher = more signal;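 also: score merges 667 nm spot intensity and signal to noise from triplicate slides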
[5] = biological target: Neurogenic locus notch homolog protein 2 (Homo sapiens) (UniProt Q04721); assay: Notch2 binders on small-molecule microarrays, primary screen, biochemical, small-molecule microarray, 635 nm fluorescence, stem cell growth factors (AID 1073); settings: Notch2 binding, higher = more signal
[6] = biological target: Pro-neuregulin-1, membrane-bound isoform (Homo sapiens) (UniProt Q02297); assay: NRG1 binders on small-molecule microarrays, primary screen, psychiatric disease protein project, biochemical, small-molecule microarray, fluorescence 635/667 (AID 1075); settings: NRG1 binding, 635 nm fluorescence, higher = more signal;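 also: score combines 667 nm spot fluorescence with signal to noise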
[7] = test system: Neuregulin-1 EGF-like domain; assay: binders of neuregulin-1 EGF-like domain, primary screen, biochemical, small-molecule microarray, 635 nm fluorescence (AID 1081); settings: small-molecule microarray binding, higher = more signal;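 also: binding of the protein to compounds printed on small-molecule microarray slides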
[8] = FRG1 promoter luciferase signal modulators, primary screen, FRG1 inhibition for FSHD, cell-based, C2C12 myotubes, firefly/Renilla luciferase, luminescence (AID 1084); settings: higher = more signal, called active from +8 up or from −8 down
[9] = binders of probe aFST on microarray, primary screen, stem cell growth factor project, biochemical, small-molecule microarray, fluorescence 635/667 (AID 1086); settings: higher = more signal;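 also: score merges 667 nm fluorescence with signal-to-noise of each printed compound spot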
[10] = binders of probe aHhip on microarray, primary screen, stem cell growth factor project, biochemical, small-molecule microarray, fluorescence 635/667 (AID 1087); settings: higher = more signal;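 also: score merges spot fluorescence at 667nm with spot signal to noise ratio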

Sequence of Pro-neuregulin-1, membrane-bound isoform (Homo sapiens) (Q02297 whole entry, looked up, the tested form may be a part, canonical isoform): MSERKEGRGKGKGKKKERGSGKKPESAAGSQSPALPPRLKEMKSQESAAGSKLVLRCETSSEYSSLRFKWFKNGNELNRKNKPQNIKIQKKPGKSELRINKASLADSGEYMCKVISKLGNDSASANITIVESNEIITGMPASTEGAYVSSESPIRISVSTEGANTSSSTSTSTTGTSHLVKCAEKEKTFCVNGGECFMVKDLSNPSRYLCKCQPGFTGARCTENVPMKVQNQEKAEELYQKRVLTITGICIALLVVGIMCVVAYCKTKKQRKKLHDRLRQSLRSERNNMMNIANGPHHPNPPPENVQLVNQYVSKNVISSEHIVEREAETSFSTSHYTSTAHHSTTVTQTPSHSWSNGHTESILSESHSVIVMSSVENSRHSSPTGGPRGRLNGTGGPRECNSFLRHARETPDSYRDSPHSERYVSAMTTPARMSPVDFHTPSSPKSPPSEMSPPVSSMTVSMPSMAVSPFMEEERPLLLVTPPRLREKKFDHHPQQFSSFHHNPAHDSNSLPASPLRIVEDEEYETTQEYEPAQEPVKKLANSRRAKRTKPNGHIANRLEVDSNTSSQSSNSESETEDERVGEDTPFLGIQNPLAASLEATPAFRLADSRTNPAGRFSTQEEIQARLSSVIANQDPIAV
Sequence of Neurogenic locus notch homolog protein 2 (Homo sapiens) (Q04721 whole entry, looked up, canonical isoform): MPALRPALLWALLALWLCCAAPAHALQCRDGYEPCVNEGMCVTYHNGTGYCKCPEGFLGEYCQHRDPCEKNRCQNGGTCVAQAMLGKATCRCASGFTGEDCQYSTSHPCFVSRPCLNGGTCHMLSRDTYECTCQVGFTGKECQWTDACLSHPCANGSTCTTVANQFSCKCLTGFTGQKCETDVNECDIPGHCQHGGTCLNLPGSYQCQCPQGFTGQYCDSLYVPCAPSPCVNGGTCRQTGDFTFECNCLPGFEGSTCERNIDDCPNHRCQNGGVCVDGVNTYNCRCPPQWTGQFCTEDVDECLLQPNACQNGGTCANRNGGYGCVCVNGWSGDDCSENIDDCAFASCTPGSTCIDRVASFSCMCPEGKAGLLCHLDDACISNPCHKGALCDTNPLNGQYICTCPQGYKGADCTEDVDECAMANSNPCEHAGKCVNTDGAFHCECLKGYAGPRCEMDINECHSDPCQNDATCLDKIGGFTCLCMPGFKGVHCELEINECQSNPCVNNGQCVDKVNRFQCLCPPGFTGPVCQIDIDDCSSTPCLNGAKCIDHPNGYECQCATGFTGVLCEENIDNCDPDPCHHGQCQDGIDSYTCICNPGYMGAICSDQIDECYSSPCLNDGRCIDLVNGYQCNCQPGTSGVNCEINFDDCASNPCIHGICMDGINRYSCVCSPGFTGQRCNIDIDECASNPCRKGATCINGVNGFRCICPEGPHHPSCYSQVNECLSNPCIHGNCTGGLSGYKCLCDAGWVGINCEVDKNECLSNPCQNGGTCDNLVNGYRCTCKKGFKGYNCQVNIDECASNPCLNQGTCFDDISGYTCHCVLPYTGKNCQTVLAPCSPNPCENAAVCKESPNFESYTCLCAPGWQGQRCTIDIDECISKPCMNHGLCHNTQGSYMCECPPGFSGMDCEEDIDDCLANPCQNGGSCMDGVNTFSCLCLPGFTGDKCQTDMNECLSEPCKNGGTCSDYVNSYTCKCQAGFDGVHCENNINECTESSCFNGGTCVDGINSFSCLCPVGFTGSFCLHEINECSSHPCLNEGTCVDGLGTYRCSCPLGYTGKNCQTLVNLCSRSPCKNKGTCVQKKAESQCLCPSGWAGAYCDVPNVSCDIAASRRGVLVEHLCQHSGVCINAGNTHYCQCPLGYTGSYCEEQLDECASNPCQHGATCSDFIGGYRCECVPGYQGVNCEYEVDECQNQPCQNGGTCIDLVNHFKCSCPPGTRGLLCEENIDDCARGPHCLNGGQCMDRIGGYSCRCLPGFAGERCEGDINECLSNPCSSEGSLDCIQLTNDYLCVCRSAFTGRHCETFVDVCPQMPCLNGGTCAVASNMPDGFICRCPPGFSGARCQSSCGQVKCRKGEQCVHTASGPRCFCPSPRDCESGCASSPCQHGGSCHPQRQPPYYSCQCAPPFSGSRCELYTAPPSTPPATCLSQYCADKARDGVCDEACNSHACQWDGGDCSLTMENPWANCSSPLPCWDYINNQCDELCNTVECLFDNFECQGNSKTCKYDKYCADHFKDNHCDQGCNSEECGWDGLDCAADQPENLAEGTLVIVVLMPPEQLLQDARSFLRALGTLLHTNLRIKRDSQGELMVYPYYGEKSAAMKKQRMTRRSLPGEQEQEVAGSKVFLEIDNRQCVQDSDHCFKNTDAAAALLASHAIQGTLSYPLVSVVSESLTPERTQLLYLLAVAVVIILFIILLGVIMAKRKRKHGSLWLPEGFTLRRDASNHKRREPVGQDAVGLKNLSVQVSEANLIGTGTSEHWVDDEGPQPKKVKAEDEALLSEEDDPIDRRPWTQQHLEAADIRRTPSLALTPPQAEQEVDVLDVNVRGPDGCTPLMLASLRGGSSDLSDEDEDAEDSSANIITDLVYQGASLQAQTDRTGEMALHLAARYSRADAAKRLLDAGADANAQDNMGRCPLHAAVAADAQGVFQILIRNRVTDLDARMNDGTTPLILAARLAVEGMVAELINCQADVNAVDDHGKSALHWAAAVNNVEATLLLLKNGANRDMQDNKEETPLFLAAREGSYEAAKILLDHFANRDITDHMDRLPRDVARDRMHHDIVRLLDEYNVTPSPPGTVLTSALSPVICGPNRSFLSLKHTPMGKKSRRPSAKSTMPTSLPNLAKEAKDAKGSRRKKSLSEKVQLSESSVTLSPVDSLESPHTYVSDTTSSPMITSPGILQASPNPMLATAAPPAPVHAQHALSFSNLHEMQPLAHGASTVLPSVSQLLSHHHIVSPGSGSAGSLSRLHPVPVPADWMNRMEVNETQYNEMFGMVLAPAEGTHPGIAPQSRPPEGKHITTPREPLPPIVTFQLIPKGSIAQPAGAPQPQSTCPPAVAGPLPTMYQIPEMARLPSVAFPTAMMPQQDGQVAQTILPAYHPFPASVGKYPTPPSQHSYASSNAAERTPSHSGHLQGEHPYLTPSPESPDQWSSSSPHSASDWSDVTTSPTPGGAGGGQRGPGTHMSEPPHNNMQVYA

Compound | composite z-score [1] | composite z-score [2] | composite z-score [3] | composite z-score [4] | composite z-score [5] | composite z-score [6] | composite z-score [7] | z-score [8] | composite z-score [9] | composite z-score [10]
NCCCCCNC(=O)[C@@H]1C[C@@H]2C(=O)N3CCC[C@H]3C(=O)N2[C@@H]1c1cccc(OCCO)c1 | 2.37 | 2.1 | 0.103 | 0.349 | 0.185 | 1.86 | 1.26 | 0.76 (inactive) | 1.68 | 0.309
CO[C@@H]1COC(=O)[C@@H]2CCCN2C(=O)[C@@H](C)COC(=O)[C@H](COCc2ccccc2)NC(=O)CC=C[C@H]1C | -0.451 | 0.32 | -0.112 | 0.451 | 0.433 | 0.101 | 0.253 | -0.0485 (inactive) | 0.79 | -0.0645
CN1C(=O)C2C=CC(C(O)c3ccc(Br)cc3)N(N(c3ccccc3)c3ccccc3)C2C1=O (stereo not given) | 0.519 | -0.225 | 0.301 | 0.125 | 1.09 | 0.181 | 0.985 | 0.162 (inactive) | 0.576 | -0.0618
N#Cc1ccc(NN2C(C(O)c3cccc4ccccc34)C=CC3C(=O)N(c4ccccc4)C(=O)C32)cc1 (stereo not given) | -0.0622 | -0.182 | 0.158 | 0.829 | 1.65 | 1.63 | 1.21 | 0.025 (inactive) | 0.889 | 0.0695
C[C@@H]1C=CCC(=O)OC[C@H](C)C(=O)N[C@@H](C)C(=O)OC1 | -0.329 | 0.907 | -0.162 | 0.0108 | 0.0057 | -0.313 | -0.0497 | -0.98 (inactive) | 0.258 | -0.069
C[C@@H]1C=CCC(=O)OC[C@H](C)C(=O)OC[C@H]2O[C@H]1C=C[C@H]2O | -0.414 | 0.304 | 0.0033 | 0.44 | 0.112 | -0.175 | 0.615 | -0.538 (inactive) | 0.512 | 0.106
CCOC(=O)[C@H](Cc1ccccc1)NC(=O)CCC1CC(OC(=O)NCc2ccc3c(c2)OCO3)CC2(CCCC(COC(=O)NCC(c3ccccc3)c3ccccc3)O2)O1 (stereo not given in full) | -0.655 | 0.805 | -0.151 | 0.211 | 0.883 | 0.716 | 1.03 | 1.26 (inactive) | 0.359 | -0.306
CCOC(=O)C1=CC[C@H]2C(=O)N(CC)C(=O)[C@@H]12 | -0.537 | 0.448 | -0.0715 | 0.772 | 0.937 | 0.98 | 1.11 | 0.937 (inactive) | 0.406 | 0.176
CN1C(=O)C2C=CC(C(O)C(c3ccccc3)c3ccccc3)N(NC(=O)OC(C)(C)C)C2C1=O (stereo not given) | 1.16 | 0.868 | 0.448 | 1.09 | 1.73 | 1.99 | 1.22 | 0.745 (inactive) | 1.79 | -0.116
CC(CCN1CCCCc2nc(C)c(C)cc21)=NOC(C)CN1CCCc2nc(C)c(C)cc21 (stereo not given) | 0.0516 | 0.471 | 0.196 | 0.943 | 1.52 | 1.35 | 1.06 | 1.28 (inactive) | 1.24 | 0.82
O=C1O[C@@H](c2ccccc2)[C@@H](c2ccccc2)N2[C@@H](c3ccc(OCCO)cc3)[C@]3(C(=O)Nc4ccccc43)[C@@H](C(=O)N3CCN(c4ncccn4)CC3)[C@H]12 | 0.0612 | 0.574 | -0.0493 | 0.267 | 1.25 | 1.27 | 1.34 | -0.968 (inactive) | 0.847 | 0.106
CC(C)NC(=O)[C@@]1(C)c2ccccc2C(=O)N(Cc2cc(F)cc(C(F)(F)F)c2)[C@H]1c1ccc(CO)cc1 | 0.0059 | 0.0214 | 0.0368 | 0.888 | 1.54 | 0.341 | 1.17 | -1.31 (inactive) | 0.298 | -0.134
Cc1cc2c(nc1C)CCCN2CC(O)CN1CCN(C)CC1 (stereo not given) | 0.499 | 0.382 | 0.0138 | 0.575 | 0.273 | 0.462 | 0.346 | -0.323 (inactive) | 0.758 | 0.744
